Screens (PubChem)
An excerpt weighted towards active compounds, which were near 19% of everything screened.
RORg inh = qHTS for inhibitors of ROR gamma transcriptional activity. Nuclear receptor ROR-gamma (Mus musculus), P51450. Drosophila S2 Gal4-RORgamma UAS-luciferase reporter, 20 h. Potency, µM (titrated, usually from 53.6 µM), for inactives: at the top dose activity change, negative = inhibition, usual class: inhibitors. 310,000 compounds, 5.4% hits. AID 2551, 2010; also: nearly all actives have a fitted effect of over 60% in size
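Stable Schneider cell line, Gal4 DNA-binding domain fused to ROR gamma, UAS-luciferase. Cmpd 1 hr RT → CuSO4 700 uM final → 20 hr RT → luciferase reagent 10 min → luminescence.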
Gal4-VP16 FLuc = VP16 counterscreen qHTS for inhibitors of ROR gamma transcriptional activity; Drosophila S2 Gal4-VP16 UAS-luciferase, luminescence, 20 h; Potency, µM (doses to about 53.6 µM), for the others: at the top dose activity, negative = inhibition, usual class: inhibitors; 310,000 compounds, 3.5% hits; AID 2546, 2010;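 also: Gal4-VP16 expression switched on by copper sulfate through the metallothionein promoter; nearly all actives have a fitted effect of over 50% in size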
TDP1 cell CPT = qHTS for Inhibitors of human tyrosyl-DNA phosphodiesterase 1 (TDP1): qHTS in cells in presence of CPT | 420,000 compounds, 12% hits | Potency, µM (series often up to 46.2 µM), for the others: top-dose activity change, negative = growth inhibition, most hits filed as inhibitors | AID 686979, 2013 | chicken DT40 Tdp1-/-;hTDP1 cells + 20 nM CPT, ATP luminescence, 48 h; also: nearly all actives have a fitted effect of over 55% in size
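Chicken DT40 Tdp1-/- cells complemented with human TDP1, 400 cells/well, exposed to compounds plus 20 nM camptothecin for at least 48 h at 37 C; viability read as ATP content by CellTiter-Glo luminescence.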
DT40 TDP1 no CPT = qHTS for Inhibitors of human tyrosyl-DNA phosphodiesterase 1 (TDP1): qHTS in cells in absence of CPT. DT40 Tdp1-/- hTDP1 cells, no CPT, ATP luminescence, 48 h. Potency, µM (top dose mostly 46.2 µM), inactives show top-dose activity change, negative = growth inhibition, hits mostly inhibitors. 420,000 compounds, 15% hits; also: nearly all actives have a fitted effect of over 55% in size
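Camptothecin absent (DMSO only). Human TDP1-complemented DT40 knockout cells, 400 cells/well, 37 °C for minimum 48 hr; ATP measured via CellTiter-Glo, 30 min dark incubation, luminescence.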
TDP1 inh = qHTS Assay for Inhibitors of Tyrosyl-DNA Phosphodiesterase (TDP1); Tyrosyl-DNA phosphodiesterase 1 (Homo sapiens), Q9NUW8; recombinant TDP1, AlphaScreen DNA substrate cleavage; Potency, µM (series often up to 130 µM), for inactives: at the highest dose activity change, negative = inhibition, usual class: inhibitors; 350,000 compounds, 0.28% hits; AID 485290, 2010; also: nearly all actives have a fitted effect of over 40% in size
Target sequence (Q9NUW8 whole entry, looked up): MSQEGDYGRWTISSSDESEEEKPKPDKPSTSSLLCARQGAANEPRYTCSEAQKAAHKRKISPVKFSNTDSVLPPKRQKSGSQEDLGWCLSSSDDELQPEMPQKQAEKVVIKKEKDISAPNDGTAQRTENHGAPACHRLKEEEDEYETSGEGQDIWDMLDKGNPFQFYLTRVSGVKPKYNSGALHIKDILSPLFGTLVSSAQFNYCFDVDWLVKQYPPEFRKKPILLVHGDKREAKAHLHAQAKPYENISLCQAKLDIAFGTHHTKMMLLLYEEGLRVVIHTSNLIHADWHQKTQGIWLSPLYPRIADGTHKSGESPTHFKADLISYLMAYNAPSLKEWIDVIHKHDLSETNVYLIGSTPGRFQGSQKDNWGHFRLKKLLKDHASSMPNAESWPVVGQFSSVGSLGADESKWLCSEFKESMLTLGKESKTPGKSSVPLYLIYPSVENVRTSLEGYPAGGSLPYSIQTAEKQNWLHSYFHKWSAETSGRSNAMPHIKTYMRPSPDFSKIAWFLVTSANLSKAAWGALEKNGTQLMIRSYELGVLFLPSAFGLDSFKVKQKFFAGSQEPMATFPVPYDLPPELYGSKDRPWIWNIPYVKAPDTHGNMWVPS
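Signal: AlphaScreen proximity between streptavidin donor and anti-FITC acceptor beads on intact substrate. Reaction: Tdp1 1 nM, substrate 15 nM final, 5 min RT after 15 min compound preincubation.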
An asterisk follows results filed as active; ? = inconclusive; . = no result given. Calls follow the shape of the dose curve; as a rule, active = well fitted curve in the direction sought with a large enough effect; inconclusive = small, poorly fitted or top-dose-only effect, or another doubt; inactive = no such curve, though single readings can be large; an effect the other way counts as inactive or inconclusive. % is scaled to controls: 0 for no effect and ±100 for the full control effect; potency is read from the fitted curve at half-maximal effect.

SMILES	RORg inh	Gal4-VP16 FLuc	TDP1 cell CPT	DT40 TDP1 no CPT	TDP1 inh
CCCn1c(CC)nc([N+](=O)[O-])c1Sc1ccc(C)cc1	-36%	-5%	-2%	-29%	4%
O=C(CCc1nc(-c2cccs2)no1)Nc1cccc([N+](=O)[O-])c1	.	.	?	?	3%
CCOc1ccc(CCNC(=O)c2cc3cc4ccc(OC)cc4nc3s2)cc1OCC	.	.	-45%	?	2%
NC(=O)/C(=C\c1ccccc1)NC(=O)/C=C/c1ccccc1	32%	2%	5%	6%	8%
COc1ccc(C2(CNC(=O)c3cc([N+](=O)[O-])cc([N+](=O)[O-])c3)CCCC2)cc1OC	?	11%	21µM*	16µM*	8%
Cc1ccc(C(=O)NCC(c2ccc(Cl)cc2)N2CCCCC2)cc1 (centres undefined)	.	.	12µM*	13µM*	-2%
CCOc1ccccc1-c1nc(-c2cc3ccccc3nc2OC)no1	7%	-1%	16µM*	23µM*	-5%
COc1ccc(Br)cc1CN(C)CC(=O)Nc1cccc(S(=O)(=O)N2CCCC2)c1	.	.	15µM*	10µM*	2%
Nc1nnc(-c2cccc(F)c2)s1	4%	8%	-1%	-3%	.
Nc1c(C(=O)CSc2ccccn2)c(=O)[nH]c(=O)n1C1CC1	.	.	-12%	-1%	2%
C[C@H](CO)N1C[C@H](C)[C@@H](CN(C)S(=O)(=O)c2ccc(F)cc2)Oc2ccc(NC(=O)C3CCCCC3)cc2C1=O	.	.	?	16µM*	1%
CN(C)c1oc(-c2ccc(Cl)cc2)nc1S(=O)(=O)c1ccccc1	15%	1%	-2%	12%	11%
COc1ccc(/C=C/C(=O)Nc2ccc3c(c2)CCC3)cc1OC	?	4µM*	-8%	?	3%
CC(C)(C)C(=O)Nc1ccc(-c2nc3ccccc3s2)cc1	.	.	?	?	-3%
O=C(c1cccc(N2C(=O)C3CC=CCC3C2=O)c1)N1CCCc2ccccc21 (centres undefined)	18%	2%	?	1.5µM*	9%
C#CCN(C[C@@H]1[C@@H](OC(=O)NC2CCCC2)[C@@H](OC(=O)NC2CCCC2)CN(C(=O)OC(C)C)N1C(=O)OC(C)C)S(=O)(=O)c1ccc(C)cc1	.	.	?	21µM*	.
Cc1ccccc1OCCn1cc(C(=S)N2CCN(C)CC2)c2ccccc21	13µM*	-15%	?	15µM*	10%
COC(=O)c1c(C)[nH]c(C(=O)/C=C/c2cccc(Cl)c2)c1C	8.9µM*	?	?	?	-1%
Cc1ccc2c(Sc3ccccc3)c(C(=O)NCc3ccccc3F)[nH]c2c1	.	.	9.2µM*	?	6%
Nc1ccc(/C=C/C(=O)c2cccs2)cc1	?	-22%	8%	?	0%
Cc1cc(F)ccc1S(=O)(=O)NCC(c1ccc2c(c1)OCO2)N1CCOCC1 (centres undefined)	.	.	-1%	-21%	0%
CCOc1ccc(CNCc2c(C(=O)O)n(Cc3ccccc3F)c3cc(OC)ccc23)cc1	.	.	18µM*	5.8µM*	5%
O=C(Nc1ccn(Cc2c(F)c(F)cc(F)c2F)n1)c1ccc(COc2ccc(Cl)cc2Cl)o1	11%	1%	-23%	?	-2%
